Inconclusive results are not listed. The source made the active and inactive calls. Calls come from the whole dose curve; as a rule, active = well fitted curve in the direction sought with a large enough effect; inconclusive = small, poorly fitted or top-dose-only effect, or another doubt; inactive = no such curve, though single readings can be large or run the other way.
Assay: qHTS for Inhibitors of the vitamin D receptor (VDR): Hit Validation using a Texas Red Assay (AID 602201)
Conditions: VDR coregulator binding, Texas Red fluorescence polarization, agonist-bound VDR ligand-binding domain; series mostly up to 57.1 µM
Outline: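 After a 2-hour room-temperature incubation, polarization of Texas-Red emission was read (Ex 595 nm/Em 615 nm). Final mix contained 7 nM Texas Red, 1.5 uM VDR-LBD and LG19078.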
Potency is the fitted concentration of half-maximal effect.

Potency, inactive:
CCOC(=O)/C(C#N)=C1\C(=O)N(Cc2ccccc2)c2ccccc21, Cc1cccc(CS(=O)(=O)c2ncc(Cl)c(C(=O)NCc3ccccc3)n2)c1, CCN(CC)c1ccc(C=Nc2ccc(N(C)C)cc2)c(O)c1, O=C(O)CN1C(=O)/C(=C\c2cc(Br)ccc2OCc2ccc(F)cc2)SC1=S, COCCN(CC(=O)NC1CCCCC1)C(=O)/C=C/C(=O)c1ccc(OC)cc1O, O=C1C(C2=C(O)c3ccccc3C2=O)=Nc2ccccc21, CCOC(=O)c1ccc(S(=O)(=O)Nc2cc(S(=O)(=O)N3CCOCC3)ccc2O)cc1, CCCc1nnc(NC(=O)c2nc(S(=O)(=O)Cc3cccc(C)c3)ncc2Cl)s1, CC1(C)CC(=O)C(C(C2=C(O)CC(C)(C)CC2=O)c2ccc(O)c([N+](=O)[O-])c2)=C(O)C1, CC(C)c1nnc(NC(=O)CCS(=O)(=O)c2nc(-c3cccs3)cc(C(F)(F)F)n2)s1

Potency, active:
c1ccc(-c2ccc(C3=Nn4c(Cn5nnc6ccccc65)nnc4SC3)cc2)cc1 22.4 µM, Cc1cc(Br)cc2c1N(Cc1ccccc1OC(C)C)C(=O)C2=O 11.2 µM, c1ccc(-c2nnc3sc(-c4csc5c4CCCC5)nn23)cc1 22.4 µM, CCc1ccc(-n2nc3cc(C)c(N)cc3n2)cc1 15.8 µM, O=C1/C(=C/c2cccc([N+](=O)[O-])c2)CCc2ccccc21 31.6 µM, O=C(/C(=C/c1ccncc1)n1ccnc1)c1ccc(Cl)cc1Cl 14.1 µM, CC(=O)C1=C(c2ccc(Br)cc2)C(=O)c2ccccc2C1=O 3.55 µM, O=c1nc(/C=C/c2cc([N+](=O)[O-])ccc2Cl)cc(C(F)(F)F)[nH]1 3.55 µM, CC(C)(C)c1cc(=O)n(-c2ccccc2)[nH]1 12.6 µM, Cc1ccc(NC(=O)C2=C(c3ccccc3)S(=O)(=O)CCS2(=O)=O)cc1 10 µM, CC(C)(C)C1C/C(=C/c2ccccn2)C(=O)/C(=C/c2ccccn2)C1 (centres undefined) 3.16 µM, CCS(=O)(=O)c1oc(-c2ccc(F)cc2)nc1S(=O)(=O)c1ccccc1 7.08 µM, Cc1ccc(NC(=O)c2nc(S(=O)(=O)Cc3ccccc3F)ncc2Cl)cc1 2.82 µM, O=C(Nc1ccc(F)cc1)c1nc(S(=O)(=O)Cc2ccccc2)ncc1Cl 5.62 µM
